# About 79,000 compounds went through this panel and 15% of them were active in at least one assay; those are over-represented in the sample as a whole. The source made the active and inactive calls. No stated cut-off is given here; in the data, active means growth inhibition above about 70%; inactive means the rest.
# Assay: NCI Yeast Anticancer Drug Screen. Data for the cln2 rad14 strain (AID 165);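 further: 0% = growth equal to vehicle treated cultures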
# Settings: S. cerevisiae cln2 rad14 strain, at 50.0 µM, stronger effect = higher value
# Procedure, shortened: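 Yeast strain cln2 rad14, bearing defects in cell cycle control and DNA repair, serves as the test system; values reflect growth inhibition compared with vehicle.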
row,SMILES,growth inhibition
1,O=C(c1ccccc1)C1(c2ccccc2)CCCCC1,-10.6% (inactive)
2,CCN(CC)CCC(=O)c1ccc(OC)cc1,23.4% (inactive)
3,COc1cccc(Nc2nc(NS(=O)(=O)c3cc(C)c(Cl)cc3S)n[nH]2)c1,7.95% (inactive)
4,Cc1ccc(N=Nc2c(O)n(C)c(=O)n(C)c2=O)cc1C,3.95% (inactive)
5,Cn1c(=O)c2[nH]c(SCC(=O)O)nc2n(C)c1=O,-21.4% (inactive)
6,Cc1cc2c(=O)cc(-c3ccc(C(F)(F)F)cc3)oc2c(C(=O)O)c1C,13.1% (inactive)
7,Cc1cnc2cccc(C)c2c1Cl,-16.4% (inactive)
8,CO/N=C1/c2sccc2[C@H](NC(=O)C(Cc2ccccc2)NC(=O)OC(C)(C)C)[C@@H]1O (some centres not stated),-11.9% (inactive)
9,C(=Nc1ccc2ccccc2c1)c1cccs1,-12.1% (inactive)
10,O=C(Nc1ccc2ccccc2c1)C(F)(F)F,-9.8% (inactive)
11,CCCCCCCC(=O)NN(Cn1c(=S)sc2ccccc21)Cn1c(=S)sc2ccccc21,21.7% (inactive)
12,Cc1cc(=O)oc2c(CNC(Cc3ccccc3)C(=O)O)c(O)ccc12 (configuration not stated),-21.1% (inactive)
13,O=C(N/N=C/c1ccc(Cl)cc1)c1ccccc1NC(=O)C1CC1,-23.6% (inactive)
14,CN(C)C1CS(=O)(=O)OC2=C1COCC2 (configuration not stated),-3.8% (inactive)
15,COc1cc2cccc(NC(=O)c3cc(OC)c(OC)c(OC)c3Br)c2cc1OC,19.6% (inactive)
16,CCOCCOCCOC(=O)CC(C)=O,-22.3% (inactive)
17,CC(CO)CCC(=O)C(C)C1CC2(C)CCC3C(CCC4CC(O)CCC43C)C2C12SCCS2 (configuration not stated),17.1% (inactive)

# Reference: PubChem BioAssay (NCI)
